Measurements published in PubChem BioAssay.
The source made the active and inactive calls.

Key:
[1] = binders of probe aFSTL3 on microarray, primary screen, stem cell growth factor project, biochemical, small-molecule microarray, fluorescence 635/667 (AID 1064); details: higher = more signal;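 further: measures binding of the biotinylated anti-FSTL3 antibody to printed compounds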
[2] = binders from COS7 lysate, DM2A8 probe, primary screen, torsin A project, cell lysate, small-molecule microarray, fluorescence 635/667 (AID 1065); details: higher = more signal, COS7 lysate expressing mutant human TOR1A
[3] = binders of probe aFGF2 on microarray, primary screen, stem cell growth factor project, biochemical, small-molecule microarray, fluorescence 635/667 (AID 1067); details: higher = more signal;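 further: measures binding of biotinylated aFGF2 protein to printed compounds on slides; z-score merges feature fluorescence and signal-to-noise across triplicate slides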
[4] = binders of probe aFGF10 on microarray, primary screen, stem cell growth factor project, biochemical, small-molecule microarray, fluorescence 635/667 (AID 1071); details: higher = more signal;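 further: score merges 667 nm spot intensity and signal to noise from triplicate slides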
[5] = target: Neurogenic locus notch homolog protein 2 (Homo sapiens) (UniProt Q04721); assay: Notch2 binders on small-molecule microarrays, primary screen, biochemical, small-molecule microarray, 635 nm fluorescence, stem cell growth factors (AID 1073); details: Notch2 binding, higher = more signal
Sequence of Neurogenic locus notch homolog protein 2 (Homo sapiens) (Q04721 whole entry, looked up, canonical isoform): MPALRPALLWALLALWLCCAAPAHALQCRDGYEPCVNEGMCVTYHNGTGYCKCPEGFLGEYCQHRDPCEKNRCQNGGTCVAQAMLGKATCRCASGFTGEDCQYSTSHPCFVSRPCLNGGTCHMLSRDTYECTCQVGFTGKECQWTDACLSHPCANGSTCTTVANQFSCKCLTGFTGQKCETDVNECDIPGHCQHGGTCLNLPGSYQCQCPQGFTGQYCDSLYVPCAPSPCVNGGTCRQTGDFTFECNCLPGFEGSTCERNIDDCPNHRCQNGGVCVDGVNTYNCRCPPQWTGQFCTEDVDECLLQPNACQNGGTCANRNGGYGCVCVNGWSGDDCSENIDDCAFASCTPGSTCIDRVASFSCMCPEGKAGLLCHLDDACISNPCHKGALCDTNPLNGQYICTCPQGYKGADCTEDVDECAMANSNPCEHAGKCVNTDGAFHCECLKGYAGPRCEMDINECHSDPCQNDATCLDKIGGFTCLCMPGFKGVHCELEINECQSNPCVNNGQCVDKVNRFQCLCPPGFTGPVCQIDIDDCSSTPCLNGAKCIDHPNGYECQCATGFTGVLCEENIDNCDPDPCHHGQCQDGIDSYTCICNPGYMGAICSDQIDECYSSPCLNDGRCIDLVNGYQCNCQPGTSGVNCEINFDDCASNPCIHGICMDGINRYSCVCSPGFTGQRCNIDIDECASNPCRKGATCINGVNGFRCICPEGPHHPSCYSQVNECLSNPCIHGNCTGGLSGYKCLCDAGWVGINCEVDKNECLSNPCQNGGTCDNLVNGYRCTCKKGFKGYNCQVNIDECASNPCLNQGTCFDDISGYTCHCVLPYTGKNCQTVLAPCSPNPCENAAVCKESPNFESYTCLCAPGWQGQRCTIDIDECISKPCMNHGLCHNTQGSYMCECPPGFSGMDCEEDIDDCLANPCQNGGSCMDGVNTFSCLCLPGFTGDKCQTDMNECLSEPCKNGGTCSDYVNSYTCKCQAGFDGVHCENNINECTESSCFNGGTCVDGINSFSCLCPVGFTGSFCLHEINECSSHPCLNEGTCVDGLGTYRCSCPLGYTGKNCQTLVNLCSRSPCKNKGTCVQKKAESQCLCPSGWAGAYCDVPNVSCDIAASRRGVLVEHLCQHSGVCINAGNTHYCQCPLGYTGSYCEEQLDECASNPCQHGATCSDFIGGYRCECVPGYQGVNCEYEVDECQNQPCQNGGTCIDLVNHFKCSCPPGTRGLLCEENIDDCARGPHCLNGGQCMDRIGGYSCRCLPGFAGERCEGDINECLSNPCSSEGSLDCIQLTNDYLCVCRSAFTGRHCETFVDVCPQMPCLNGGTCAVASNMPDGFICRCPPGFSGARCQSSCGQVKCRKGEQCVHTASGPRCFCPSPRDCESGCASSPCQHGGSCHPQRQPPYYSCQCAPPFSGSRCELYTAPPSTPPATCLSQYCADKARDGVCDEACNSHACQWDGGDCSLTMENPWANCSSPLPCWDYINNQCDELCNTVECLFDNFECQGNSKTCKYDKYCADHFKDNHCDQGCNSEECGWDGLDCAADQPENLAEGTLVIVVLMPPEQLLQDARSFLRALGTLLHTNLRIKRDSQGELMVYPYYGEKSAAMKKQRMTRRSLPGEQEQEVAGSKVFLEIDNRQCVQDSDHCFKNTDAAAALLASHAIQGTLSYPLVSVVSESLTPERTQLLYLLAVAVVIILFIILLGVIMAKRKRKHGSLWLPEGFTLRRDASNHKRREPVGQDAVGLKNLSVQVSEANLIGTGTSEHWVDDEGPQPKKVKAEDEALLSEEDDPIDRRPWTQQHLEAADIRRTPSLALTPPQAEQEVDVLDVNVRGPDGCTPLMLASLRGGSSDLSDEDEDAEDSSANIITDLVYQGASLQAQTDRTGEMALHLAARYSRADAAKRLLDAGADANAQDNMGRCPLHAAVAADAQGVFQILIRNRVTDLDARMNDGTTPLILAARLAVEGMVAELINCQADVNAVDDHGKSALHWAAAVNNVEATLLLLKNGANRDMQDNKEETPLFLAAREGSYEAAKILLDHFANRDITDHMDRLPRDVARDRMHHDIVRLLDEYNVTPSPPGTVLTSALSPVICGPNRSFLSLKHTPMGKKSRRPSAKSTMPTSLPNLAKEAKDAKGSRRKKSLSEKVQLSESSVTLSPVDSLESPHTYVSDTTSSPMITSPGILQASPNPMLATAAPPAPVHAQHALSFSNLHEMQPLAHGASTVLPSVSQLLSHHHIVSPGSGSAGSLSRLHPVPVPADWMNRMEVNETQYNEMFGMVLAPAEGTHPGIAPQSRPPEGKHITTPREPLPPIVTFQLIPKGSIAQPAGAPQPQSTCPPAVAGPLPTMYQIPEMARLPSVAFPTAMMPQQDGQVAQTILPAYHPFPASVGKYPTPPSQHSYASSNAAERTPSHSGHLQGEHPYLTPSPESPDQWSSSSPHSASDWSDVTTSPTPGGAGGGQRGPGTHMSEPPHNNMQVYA

[6] = target: Pro-neuregulin-1, membrane-bound isoform (Homo sapiens) (UniProt Q02297); assay: NRG1 binders on small-molecule microarrays, primary screen, psychiatric disease protein project, biochemical, small-molecule microarray, fluorescence 635/667 (AID 1075); details: NRG1 binding, 635 nm fluorescence, higher = more signal;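 further: score combines 667 nm spot fluorescence with signal to noise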
Sequence of Pro-neuregulin-1, membrane-bound isoform (Homo sapiens) (Q02297 whole entry, looked up, the tested form may be a part, canonical isoform): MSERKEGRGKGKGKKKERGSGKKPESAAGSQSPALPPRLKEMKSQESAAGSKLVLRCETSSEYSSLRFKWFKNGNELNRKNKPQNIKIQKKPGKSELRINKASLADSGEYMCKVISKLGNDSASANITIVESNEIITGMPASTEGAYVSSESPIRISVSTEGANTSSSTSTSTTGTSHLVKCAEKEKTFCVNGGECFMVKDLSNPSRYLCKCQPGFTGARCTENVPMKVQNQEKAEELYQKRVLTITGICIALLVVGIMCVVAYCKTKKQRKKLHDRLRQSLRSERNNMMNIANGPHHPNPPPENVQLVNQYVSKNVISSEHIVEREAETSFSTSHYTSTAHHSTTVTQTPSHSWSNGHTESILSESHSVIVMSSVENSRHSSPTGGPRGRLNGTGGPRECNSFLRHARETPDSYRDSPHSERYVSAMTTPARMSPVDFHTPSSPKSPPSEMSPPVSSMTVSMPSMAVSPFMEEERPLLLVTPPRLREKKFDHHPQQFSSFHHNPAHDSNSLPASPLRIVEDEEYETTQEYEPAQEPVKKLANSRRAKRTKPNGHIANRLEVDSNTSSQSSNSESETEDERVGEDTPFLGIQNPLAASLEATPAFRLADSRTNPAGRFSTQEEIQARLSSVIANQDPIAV

[7] = system: Neuregulin-1 EGF-like domain; assay: binders of neuregulin-1 EGF-like domain, primary screen, biochemical, small-molecule microarray, 635 nm fluorescence (AID 1081); details: small-molecule microarray binding, higher = more signal;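 further: binding of the protein to compounds printed on small-molecule microarray slides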
[8] = FRG1 promoter luciferase signal modulators, primary screen, FRG1 inhibition for FSHD, cell-based, C2C12 myotubes, firefly/Renilla luciferase, luminescence (AID 1084); details: higher = more signal, called active from +8 up or from −8 down
[9] = binders of probe aFST on microarray, primary screen, stem cell growth factor project, biochemical, small-molecule microarray, fluorescence 635/667 (AID 1086); details: higher = more signal;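 further: score merges 667 nm fluorescence with signal-to-noise of each printed compound spot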
[10] = binders of probe aHhip on microarray, primary screen, stem cell growth factor project, biochemical, small-molecule microarray, fluorescence 635/667 (AID 1087); details: higher = more signal;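 further: score merges spot fluorescence at 667nm with spot signal to noise ratio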

Row | SMILES | composite z-score [1] | composite z-score [2] | composite z-score [3] | composite z-score [4] | composite z-score [5] | composite z-score [6] | composite z-score [7] | z-score [8] | composite z-score [9] | composite z-score [10]
1 | C=C[C@H](C)[C@H](OC(=O)Nc1ccc(OC)cc1)c1ccc(OCCO)cc1 | 0.284 | -0.294 | -0.181 | -1.65 | -1.34 | -0.154 | 0.834 | 3.14 (inactive) | -0.635 | -0.0173
2 | CCOC(=O)C1=C[C@@H](C(C)(C)C)N(S(=O)(=O)c2ccc(C)cc2)[C@H]1c1ccccc1 | 0.401 | 0.685 | 0.0524 | 0.69 | 1.63 | 0.4 | 0.954 | -1.66 (inactive) | 1.04 | 0.206
3 | O=C1C2C=CC(C(O)c3cc(C(F)(F)F)cc(C(F)(F)F)c3)N(Nc3ccccc3F)C2C(=O)N1c1ccccc1 (stereo not given) | 0.835 | 0.554 | -0.0049 | 0.233 | 0.909 | 1.85 | 1.16 | 0.285 (inactive) | 0.967 | -0.202
4 | CC=CC(O)C1C=CC2C(=O)NC(=O)C2N1Nc1ccccn1 (stereo not given) | -0.293 | 0.205 | -0.151 | 0.204 | 1.03 | 0.934 | 1.24 | 0.571 (inactive) | 0.128 | -0.0618
5 | CN(C)CCCNC(=O)[C@@H]1c2ccccc2C(=O)N(C2CCCCC2)[C@H]1c1ccc(CO)cc1 | -0.537 | 0.249 | 0.0036 | 0.577 | 1.57 | 1.59 | 1.41 | -0.988 (inactive) | 0.434 | -0.131
6 | C=C(C(=O)CC[C@@H](OC(=O)c1ccccc1-c1ccccc1C(=O)O)c1ccccc1OCCO)C(C)C | -0.248 | 0.95 | -0.113 | 0.858 | 0.493 | 0.0729 | 0.838 | 0.16 (inactive) | 0.111 | 0.233
7 | COC(=O)C(CC#Cc1ccc2c(c1)[C@]1(C(=O)N2)[C@H](c2ccc(O)cc2)N2[C@H](c3ccccc3)[C@H](c3ccccc3)OC(=O)[C@H]2[C@@H]1C(=O)N1CCCCCCC1)C(=O)OC | 3.08 | 0.716 | 0.61 | 0.156 | 1.08 | 1.19 | 1.19 | -0.546 (inactive) | 2.44 | 0.17
8 | COc1cc(NN2C(C(O)c3ccc(I)cc3)C=CC3C(=O)N(c4ccccc4)C(=O)C32)cc(OC)c1OC (stereo not given) | 0.32 | 0.808 | 0.145 | 0.868 | 1.55 | 2.04 | 1.35 | -2.51 (inactive) | 1.22 | 0.415
9 | CC(C)C(CO)N1C(=O)[C@@H]2[C@H]3C(=O)OCC=C[C@H]3OC23C=CCN(C(C)(C)C)C(=O)[C@@H]13 (stereo not given in full) | -0.0718 | -0.141 | -0.155 | -0.724 | -0.456 | -0.807 | -1.03 | -0.221 (inactive) | -0.346 | -0.128
10 | C#C[C@@H](CC)O[Si](C#CCCCC#N)(C(C)C)C(C)C | 0.0465 | 0.934 | -0.0891 | -0.146 | -0.604 | 0.873 | 0.74 | -0.0405 (inactive) | -0.241 | -0.236
11 | O=C(O)[C@@H]1C[C@@H]2C(=O)N3CCC[C@H]3C(=O)N2[C@@H]1c1cccc(OCCO)c1 | 3.06 | 2.45 | 0.588 | 0.648 | 1.7 | 2.68 | 1.49 | 1.39 (inactive) | 3.21 | 1.1
12 | CCCCNC(=O)c1ccc(C#C[Si](C(C)C)(C(C)C)C(C)C)c(OC(C)=O)c1 | -0.294 | -0.189 | -0.108 | 0.493 | 1.57 | 0.812 | 1.09 | -0.198 (inactive) | 0.207 | 0.0722
13 | COCC(=C=CC[C@@H](O)c1cccc(OCCO)c1)CCO | -0.117 | 0.0969 | -0.11 | 0.674 | 0.234 | 0.678 | 1.02 | 0.604 (inactive) | 0.101 | -0.0074
14 | [N-]=[N+]=NCc1ccccc1C[C@@]1(C(=O)N2CCCCC2)N=C(c2ccc(OCCCO)cc2)O[C@@H]1c1ccccc1CN=[N+]=[N-] | 0.319 | 1.42 | 0.0234 | 0.144 | 1.14 | 0.698 | 0.901 | -3.69 (inactive) | 0.828 | -0.177
15 | C=C(/C(=C/C[C@@H](OC(=O)c1ccncc1)c1cccc(OCCO)c1)c1cnc2ccccc2c1)C(C)C | 0.21 | 0.375 | -0.123 | 1.15 | 1.22 | 0.788 | 1.17 | 2.61 (inactive) | 0.573 | -0.116
16 | CCOC(=O)C1=CCC(c2ccco2)N(S(=O)(=O)c2ccc(C)cc2)C1 (stereo not given) | 0.632 | -0.0497 | 0.0061 | 0.864 | 1.62 | 1.46 | 0.791 | -2.47 (inactive) | 0.803 | 0.127

Row | SMILES | composite z-score [1] | composite z-score [2] | composite z-score [3] | composite z-score [4] | composite z-score [5] | composite z-score [6] | composite z-score [7] | z-score [8] | composite z-score [9] | composite z-score [10]
17 | C=CCN1C(=O)[C@]2(O[C@H](CCO)[C@@H]([Si](C)(C)c3ccc(OC)cc3)[C@@H]2C)c2cc(NC(=O)c3ccc(OC)cc3)ccc21 | -0.429 | 0.421 | -0.105 | 0.3 | 0.384 | 0.686 | 1.09 | -3.52 (inactive) | 0.346 | -0.204
18 | CCOC(=O)C[C@H]1[C@H](OC(=O)c2ccc(-c3ccccc3)cc2)[C@@H](NC(=O)Cc2ccc(OC)cc2)c2cc(OCCCO)ccc2N1C(=O)Cc1ccc(OC)cc1 | -0.278 | -0.236 | -0.101 | 0.102 | 0.216 | 0.243 | -0.29 | -0.362 (inactive) | 0.3 | -0.154
19 | CCOC(=O)C1=C[C@@H](C(C)(C)C)N(S(=O)(=O)c2ccc(C)cc2)[C@H]1c1ccc(C)cc1 | -0.173 | 0.577 | 0.135 | 1.13 | 1.68 | 0.877 | 0.894 | -2.53 (inactive) | 1.8 | 0.245
20 | CCOC(=O)C[C@H]1[C@H](OC(=O)c2ccc(-c3ccccc3)cc2)[C@@H](NC(=O)CC(C)C)c2cc(OCCCO)ccc2N1C(=O)c1ccccc1 | -0.308 | -0.288 | -0.0236 | 0.311 | 0.623 | -0.037 | 0.648 | -0.165 (inactive) | 0.547 | -0.217
21 | CCCNC(=O)[C@@]1(C)c2ccccc2C(=O)N(Cc2ccccc2)[C@H]1c1ccc(CO)cc1 | 1.93 | -0.685 | 0.12 | 1.32 | -1.28 | 1.97 | 0.974 | -1.98 (inactive) | 0.476 | 0.106
22 | COc1ccc(C#Cc2ccc3c(c2)[C@]2(C(=O)N3)[C@H](C(=O)Nc3nc4ccccc4s3)[C@H]3C(=O)O[C@H](c4ccccc4)[C@H](c4ccccc4)N3[C@@H]2c2ccccc2OCCO)cc1 | -0.0541 | 0.125 | -0.024 | 0.313 | 0.98 | 0.907 | 0.919 | 0.716 (inactive) | 0.723 | 0.176
23 | COc1ccc([Si](C)(C)[C@H]2[C@H](CCO)O[C@@]3(C(=O)N(Cc4ccccc4)c4ccc(N5CCOC5=O)cc43)[C@@H]2C)cc1 | -0.226 | 0.0044 | -0.126 | 0.522 | 0.591 | 0.872 | 0.828 | -2.79 (inactive) | 0.135 | -0.226
24 | C=C(/C(=C/C[C@@H](OC(C)=O)c1ccc(OCCO)cc1)c1cc(C(=O)OC)ccc1OC)C(C)C | -0.247 | 0.239 | -0.155 | 0.29 | 0.355 | 1.67 | 0.945 | 2.89 (inactive) | -0.034 | 0.0024
25 | COC(=O)c1c2oc(c1C(=O)OC)C(=O)N1CCC[C@H]1Cn1nncc1CN(Cc1ccccc1)C(=O)N[C@H](CO)CC2 | 1.31 | 0.0712 | -0.0597 | 0.627 | 0.201 | 0.655 | 0.803 | -0.606 (inactive) | -0.152 | -0.353
26 | CCOC(=O)C1=CC[C@@H](c2ccccc2)N(S(=O)(=O)c2ccc(C)cc2)[C@H]1c1cccc(OC)c1 | 0.154 | -0.133 | 0.0182 | 0.31 | 1.34 | 1.28 | 0.746 | -2.57 (inactive) | 0.648 | -0.0203
27 | Nc1cc(Br)ccc1C(=O)O | -0.0861 | 0.0499 | -0.17 | 0.307 | 0.314 | 0.505 | 0.742 | 0.0039 (inactive) | 0.195 | -0.229
28 | COCCOC(=O)N1C(=O)[C@@]2(c3cc(C#Cc4ccc(OC)cc4)ccc31)[C@H](c1ccc(OCCO)cc1)N1[C@H](c3ccccc3)[C@H](c3ccccc3)OC(=O)[C@H]1[C@@H]2C(=O)Nc1nc2ccccc2s1 | -0.118 | 0.247 | -0.0262 | 0.39 | 1.21 | 0.864 | 0.718 | 2.99 (inactive) | -0.0352 | 0.0695
29 | CC1(C)C(=O)C(c2ccccc2)=C2CN3C(=O)N(CCc4ccccc4)C(=O)C3(Cc3ccc(C(F)(F)F)cc3)C=C21 (stereo not given) | 0.138 | -0.2 | 0.0814 | 0.432 | 1.66 | 0.613 | 0.831 | -0.495 (inactive) | 1.67 | -0.0024
30 | CCOC(=O)C[C@H]1[C@H](OC(=O)c2cc3ccccc3oc2=O)[C@@H](NC(=O)c2ccc3ccccc3c2)c2cc(OCCCO)ccc2N1C(=O)Cc1ccc(OC)cc1 | -0.59 | -0.0976 | -0.196 | 0.531 | 0.759 | 0.711 | 0.936 | -0.0206 (inactive) | 0.73 | 0.0505
31 | COCC1C2CC[C@H]3C(OCc4ccc(OC)cc4)OC[C@]4(C)[C@H]3C2=C(CN4C(=O)OC(C)(C)C)[C@H](C)C1COC (stereo not given in full) | -0.163 | 0.0867 | 0.142 | 1.09 | 1.72 | 1.73 | 1.18 | -0.31 (inactive) | 0.993 | -0.164
32 | [N-]=[N+]=Nc1ccccc1C[C@]1(C(=O)O)N=C(c2ccc(OCCCO)cc2)O[C@H]1c1ccccc1 | 0.0867 | 0.444 | -0.0785 | 0.743 | 0.448 | 1.94 | 1.21 | -1.4 (inactive) | 0.834 | -0.199
